# Only some compounds are listed: those with a hit (about 3.8% of all), similar ones and a draw of the others.
# ELG1 repair inh: qHTS screen for small molecules that inhibit ELG1-dependent DNA repair in human embryonic kidney (HEK293T) cells expressing luciferase-tagged ELG1. HEK293T ELG1-luciferase reporter, luminescence, 16 h; DNA damage induced by 5-fluorouridine. Potency, µM (series often up to 46.1 µM), inactives show at the highest dose activity change, negative = inhibition, most hits filed as inhibitors. 330,000 compounds, 2.3% hits; also: % is scaled to controls: 0 for no effect and ±100 for the full control effect; nearly all actives have a fitted effect of over 55% in size
#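 Cells (2,000 per well) received 5-fluorouridine plus test compound or DMSO and were incubated 16 hr at 37 °C, 5% CO2. Luciferase activity was read by luminescence 30 min after ONE-Glo addition; signal suppression marked inhibition of damage-induced ELG1 function.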
# Nrf2 ARE act: qHTS of Nrf2 Activators; AREc32 ARE-luciferase reporter (MCF7-derived line), luminescence, 24 h; 410,000 compounds, 0.31% hits; Potency, µM (top dose mostly 46.1 µM), without a hit: top-dose activation, actives largely listed as activators; also: % of control where 0% means no effect; nearly all actives have a fitted effect of over 65% in size
#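 Steps: seed AREc32_Fluc cells (1000/well, 5% FBS OPTI-MEM); incubate overnight at 37 deg C; add 23 nL compound; incubate 24 hr; add Steady-Glo; hold 30 min RT; read luminescence.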
# Nrf2 block: Nrf2 qHTS screen for inhibitors; 360,000 compounds, 2.1% hits; Potency, µM (doses to about 46 µM), for inactives: top-dose activity change, negative = inhibition, most hits filed as inhibitors; A549 ARE-Fluc reporter, luciferase luminescence, 18-24 h; also: % is scaled to controls: 0 for no effect and ±100 for the full control effect; nearly all actives have a fitted effect of over 60% in size
#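 Two sequential reads on A549 ARE_Fluc cells exposed to compound for 18-24 h: a CellTiter-Fluor fluorescence read for viability, then a luciferase luminescence read for Nrf2/ARE activity.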
# mIDH1 inhibitor: qHTS for Inhibitors of mutant isocitrate dehydrogenase 1 (IDH1): qHTS; Isocitrate dehydrogenase [NADP] cytoplasmic (Homo sapiens), O75874; IDH1-R132H enzyme, NADPH consumption, diaphorase/resazurin fluorescence; Potency, µM (series often up to 76.6 µM), inactives show at the top dose activity change, negative = inhibition, usual class: inhibitors; 390,000 compounds, 0.093% hits; AID 602179, 2012; also: % is scaled to controls: 0 for no effect and ±100 for the full control effect; nearly all actives have a fitted effect of over 65% in size
#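 IDH1-R132H (0.5 ug/mL) preincubated 30 min with compound, then NADPH (0.016 mM) and alpha-KG (2 mM) added; 80 min at RT, pH 7.5. Remaining NADPH coupled via diaphorase/resazurin to fluorescence (540/590 nm); concentration-response curves normalized to no-enzyme control.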
# A549 viability: Nrf2 qHTS screen for inhibitors: counterscreen for cytotoxicity | A549 ARE-Fluc cells, CellTiter-Fluor viability, 18-24 h | Potency, µM (titrated, usually from 46 µM), inactives show at the highest dose activity change, negative = cytotoxicity, usual class: inhibitors | 390,000 compounds, 0.16% hits | AID 504648, 2011; also: % is scaled to controls: 0 for no effect and ±100 for the full control effect
#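 Cytotoxicity counterscreen: CellTiter-Fluor fluorescence was measured in A549 ARE_Fluc cells after 18-24 h of compound exposure in a concentration series. The subsequent BugLite luminescent read reports ARE-luciferase activity.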
# ELG1 FLuc counter: qHTS screen for small molecules that inhibit ELG1-dependent DNA repair: Hit Confirmation in Cell-Based Luciferin Assay; shares compounds with ELG1 repair inh; cell-free firefly luciferase luminescence counter-screen, ViewLux; Potency, µM (titrated, usually from 46.1 µM), inactives show at the top dose activity change, negative = inhibition, hits mostly inhibitors; 350 compounds, 3% hits; AID 624247, 2012; also: % is scaled to controls: 0 for no effect and ±100 for the full control effect
# ELG1 Luc conf: HTS assay for small molecules that inhibit ELG1-dependent DNA repair in human embryonic kidney (HEK293T) cells expressing luciferase-tagged ELG1: Hit Confirmation; shares compounds with ELG1 repair inh; HEK293T ELG1-luciferase levels, luminescence; cells co-treated with 5-fluorouridine; Potency, µM (top dose mostly 46.1 µM), without a hit: at the highest dose activity change, negative = inhibition, hits mostly inhibitors; 670 compounds, 68% hits; AID 624248, 2012; also: % is scaled to controls: 0 for no effect and ±100 for the full control effect; nearly all actives have a fitted effect of over 55% in size
# Target sequence (Q96QE3 whole entry, looked up): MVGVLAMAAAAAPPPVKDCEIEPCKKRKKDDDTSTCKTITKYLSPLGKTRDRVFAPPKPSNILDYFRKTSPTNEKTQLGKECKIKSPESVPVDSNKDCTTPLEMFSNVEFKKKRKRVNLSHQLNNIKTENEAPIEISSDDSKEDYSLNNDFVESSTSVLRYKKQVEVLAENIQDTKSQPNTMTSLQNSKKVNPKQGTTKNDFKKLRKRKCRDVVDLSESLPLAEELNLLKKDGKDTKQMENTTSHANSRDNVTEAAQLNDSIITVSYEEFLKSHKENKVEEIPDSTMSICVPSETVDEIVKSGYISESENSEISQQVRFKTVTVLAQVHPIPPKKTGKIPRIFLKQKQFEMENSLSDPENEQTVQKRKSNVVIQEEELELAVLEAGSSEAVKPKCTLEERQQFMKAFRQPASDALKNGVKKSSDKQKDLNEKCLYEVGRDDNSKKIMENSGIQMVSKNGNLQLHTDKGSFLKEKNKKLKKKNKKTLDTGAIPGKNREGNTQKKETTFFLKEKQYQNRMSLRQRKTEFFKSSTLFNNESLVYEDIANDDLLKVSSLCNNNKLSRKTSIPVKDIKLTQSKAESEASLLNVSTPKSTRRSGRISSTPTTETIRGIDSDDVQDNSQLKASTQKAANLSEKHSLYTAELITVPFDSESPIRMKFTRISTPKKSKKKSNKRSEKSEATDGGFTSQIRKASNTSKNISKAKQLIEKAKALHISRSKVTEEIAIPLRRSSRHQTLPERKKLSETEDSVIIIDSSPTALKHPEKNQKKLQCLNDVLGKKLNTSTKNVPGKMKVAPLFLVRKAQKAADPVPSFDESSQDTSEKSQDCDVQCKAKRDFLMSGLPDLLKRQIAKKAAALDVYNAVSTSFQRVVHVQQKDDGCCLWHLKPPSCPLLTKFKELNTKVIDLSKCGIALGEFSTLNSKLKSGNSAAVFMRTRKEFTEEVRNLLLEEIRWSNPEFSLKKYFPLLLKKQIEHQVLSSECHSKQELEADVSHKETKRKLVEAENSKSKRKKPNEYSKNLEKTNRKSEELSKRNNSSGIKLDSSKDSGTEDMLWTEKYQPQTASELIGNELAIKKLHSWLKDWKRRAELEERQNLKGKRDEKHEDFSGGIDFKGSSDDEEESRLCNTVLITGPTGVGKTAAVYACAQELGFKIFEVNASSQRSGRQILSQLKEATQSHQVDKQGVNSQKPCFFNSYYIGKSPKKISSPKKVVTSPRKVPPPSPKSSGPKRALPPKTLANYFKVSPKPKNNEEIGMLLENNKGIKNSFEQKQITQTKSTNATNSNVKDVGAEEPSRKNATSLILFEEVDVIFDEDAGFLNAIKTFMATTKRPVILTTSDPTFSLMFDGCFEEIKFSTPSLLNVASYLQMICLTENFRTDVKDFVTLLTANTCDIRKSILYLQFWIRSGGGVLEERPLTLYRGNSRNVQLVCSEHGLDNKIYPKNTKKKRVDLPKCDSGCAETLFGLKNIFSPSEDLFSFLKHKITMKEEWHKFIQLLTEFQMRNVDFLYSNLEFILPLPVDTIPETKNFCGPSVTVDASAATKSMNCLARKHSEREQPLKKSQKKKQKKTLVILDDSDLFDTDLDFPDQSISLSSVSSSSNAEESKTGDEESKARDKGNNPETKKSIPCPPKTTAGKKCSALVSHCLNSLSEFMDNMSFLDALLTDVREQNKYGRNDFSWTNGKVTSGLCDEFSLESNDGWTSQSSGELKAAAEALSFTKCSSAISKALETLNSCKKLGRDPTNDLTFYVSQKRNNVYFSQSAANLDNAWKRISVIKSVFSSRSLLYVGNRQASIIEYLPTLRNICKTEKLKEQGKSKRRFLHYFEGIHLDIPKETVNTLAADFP
# ELG1 MMS Luc: confirmation of human ELG1 repair inhibitors, MMS stimulated; shares compounds with ELG1 repair inh; HEK293T luciferase-tagged ELG1 level, MMS stimulated; Potency, µM (series often up to 46.1 µM), inactives show at the highest dose activity change, negative = inhibition, hits mostly inhibitors; 670 compounds, 53% hits; AID 624249; also: % is scaled to controls: 0 for no effect and ±100 for the full control effect; nearly all actives have a fitted effect of over 60% in size
# ELG1 5-FU: qHTS screen for small molecules that inhibit ELG1-dependent DNA repair: Hit Confirmation with 5FU Viability | AID 624250, 2012 | shares compounds with ELG1 repair inh | cell viability with 5-FU, ELG1-dependent repair | Potency, µM (titrated, usually from 46.1 µM), without a hit: at the highest dose activity change, negative = viability loss, actives largely listed as cytotoxic | 670 tested, under 10 active;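 also: ELG1-luc HEK293T cells cotreated with 5-fluorouridine at 10 µM final; viability measured 16 h after compound addition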
# ELG1 MMS viab: qHTS screen for small molecules that inhibit ELG1-dependent DNA repair: Hit Confirmation with MMS Viability. shares compounds with ELG1 repair inh. Cell viability with MMS, ELG1-dependent DNA repair. Potency, µM (doses to about 46.1 µM), for the others: at the highest dose activity change, negative = viability loss, most hits filed as cytotoxic. 670 compounds, 33% hits. AID 624251, 2012;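 also: ELG1-luc HEK293T cells co-treated with 10 µM MMS; viability read 16 h after compound addition; % is scaled to controls: 0 for no effect and ±100 for the full control effect; nearly all actives have a fitted effect of over 60% in size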
# Cell viab unstim: qHTS screen for small molecules that inhibit ELG1-dependent DNA repair: Hit Confirmation with Unstimulated Viability Assay; cell viability counter-screen, unstimulated, luminescence; shares compounds with ELG1 repair inh; AID 624252, 2012; Potency, µM (top dose mostly 45.9 µM), for inactives: top-dose activity change, negative = loss of viability, usual class: cytotoxic; 900 compounds, 8% hits;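 also: compound exposure lasted 16 hours before reading; % is scaled to controls: 0 for no effect and ±100 for the full control effect; nearly all actives have a fitted effect of over 55% in size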
# FLuc biochem: qHTS screen for small molecules that inhibit ELG1-dependent DNA repair: Hit Confirmation in Biochemical Luciferin Assay; shares compounds with ELG1 repair inh; purified firefly luciferase, luminescence counter-screen; Potency, µM (doses to about 57.5 µM), for inactives: top-dose activity, negative = inhibition, most hits filed as inhibitors; 350 compounds, 10% hits; also: % is scaled to controls: 0 for no effect and ±100 for the full control effect
# Active calls of the source: *; ? = inconclusive; . = no result shown; ! = not confirmed by another sample; [ ] = remark or other dose. Calls follow the shape of the dose curve; as a rule, active = well fitted curve in the direction sought with a large enough effect; inconclusive = small, poorly fitted or top-dose-only effect, or another doubt; inactive = no such curve, though single readings can be large; an effect the other way counts as inactive or inconclusive. Potency is read from the fitted curve at half-maximal effect.
SMILES,ELG1 repair inh,Nrf2 ARE act,Nrf2 block,mIDH1 inhibitor,A549 viability,ELG1 FLuc counter,ELG1 Luc conf,ELG1 MMS Luc,ELG1 5-FU,ELG1 MMS viab,Cell viab unstim,FLuc biochem
OCCCNc1ncnc2scc(-c3ccc(Cl)cc3)c12,4.61µM*,-0.5%,?,4.5%,1.3%,.,5.6µM*,15.8µM*,-0.5%,5.2%,?,.
C[C@H]1CN([C@@H](C)CO)C(=O)c2cccc(NC(=O)Nc3ccc(C(F)(F)F)cc3)c2O[C@@H]1CN(C)Cc1ccc(Cl)c(Cl)c1,4.61µM*,-2.2%,?,0.2%,?,.,14.1µM*,14.1µM*,?,25µM*,12.5µM*,.
CC(=O)N1c2ccc(S(=O)(=O)NCCC(=O)NCc3ccc(N(C)C)cc3)cc2CC1C (stereo not drawn),4.61µM*,-0.1%,-28.2%,0.0%,0.5%,.,12.5µM*,-16.2%,?,9.5%,4.2%,.
COc1ccc(NC(=O)c2cc(-c3cc(OC)c(OC)c(OC)c3)nc3ccccc23)cc1OC,1.83µM*,5.0%,-0.6%,-10.1%,1.2%,.,1.12µM*,19.9µM*,?,?,-13.5%,.
Cc1nc(NC(=O)c2c(-c3ccccc3Cl)noc2C)sc1C,2.91µM*,-0.2%,?,0.0%,-1.4%,.,?,0.499µM*,?,6.0%,-16.0%,.
Cc1nn(C)c(C)c1/C=C/C(=O)c1ccc(Cl)cc1Cl,4.11µM*,3.7%,?,0.2%,-16.6%,.,5.2%,1.58µM*,-4.9%,2.23µM*,?,.
CCOc1ccc(C(C(=O)NCC2CCCO2)N(Cc2cccs2)C(=O)c2snc(C(N)=O)c2N)cc1 (stereo not drawn),4.61µM*,-0.7%,-19.2%,0.4%,-13.0%,.,7.91µM*,7.91µM*,-11.8%,?,?,.
CCCCOc1cccc(C(=O)N(Cc2sccc2C)C2CCS(=O)(=O)C2)c1 (stereo not drawn),.,3.7%,?,.,-0.6%,.,.,.,.,.,.,.
COc1ccc(CNc2ncnc3sccc23)cc1,1.83µM*,2.2%,10.3µM*,0.9%,-1.1%,.,?,2.81µM*,-0.3%,2.81µM*,?,.
O=C(/C=C/C#Cc1cccc(NS(=O)(=O)c2ccccc2)c1)NO,.,.,.,.,.,.,.,.,.,.,?,.
Cc1ccc2nc(-c3ccc(C)c(NC(=O)COc4ccc(Br)cc4)c3)oc2c1,.,.,.,.,.,68.1%,.,.,.,.,-1.4%,?
CCOC(=O)c1sc(N(Cc2ccccc2)C(=O)COC(=O)c2ccc(O)cc2)nc1C,1.3µM*,-0.2%,-20.9%,-3.6%,0.2%,.,1.99µM*,0.705µM*,-14.7%,0.791µM*,?,.
Nc1nnc(N)c2ccccc12,17.5%,0.6%,5.6%,-4.7%,-2.6%,.,.,.,.,.,.,.
Cc1onc(-c2c(F)cccc2Cl)c1C(=O)Nc1cc2cc([N+](=O)[O-])ccc2oc1=O,.,5.5%,.,.,.,.,.,.,.,.,.,.
CCOCC(=O)Nc1cc(C(=O)OC)ccc1C(=O)OC,8.5%,-1.0%,-1.6%,0.3%,0.4%,.,.,.,.,.,.,.
Cc1nc2cc(Cl)c(Cl)cc2n1-c1ccccn1,-25.7%,0.1%,-8.3%,-1.6%,-0.6%,.,.,.,.,.,.,.
Cc1cc(NC(=O)CN2C(=O)CSc3ccc(S(=O)(=O)N(C)C)cc32)ccc1Br,.,6.7%,?,0.0%,-5.3%,.,.,.,.,.,.,.
COc1cccc(N2CCN(C(=O)c3cnn(-c4ccccc4Cl)c3C3CCN(C(=O)OC(C)(C)C)CC3)CC2)c1,.,4.9%,?,0.0%,?,.,.,.,.,.,.,.
Cn1nnnc1SCCCNCc1cc(Br)ccc1OCc1ccccc1F,.,-1.8%,?,-28.3%,-16.2%,.,.,.,.,.,.,.
COc1ccc(-c2noc(CCC(=O)O)n2)cc1,?,-0.9%,-16.7%,3.9%,-1.0%,.,.,.,.,.,.,.
O=C(C1=C[C@H](c2ccc(Br)cc2)C[C@H](OCc2ccc(CO)cc2)O1)N1CCN(Cc2ccc3c(c2)OCO3)CC1,9.2µM*,8.6%,?,-2.5%,-13.4%,?,7.92µM*,?,?,-5.8%,?,-8.5%
CN(C)S(=O)(=O)c1ccc(NC(=O)c2cc(-c3cccs3)nc3ccccc23)cc1,3.66µM*,0.4%,-13.3%,-2.9%,-3.4%,.,?,?,2.9%,-12.2%,?,.
CC1CCC(NC(=O)CN2C(=O)NC(C)(C)C2=O)CC1 (stereo not drawn),23.4%,-0.2%,8.5%,-1.1%,2.2%,70.9%,.,.,.,.,-17.4%,-3.2%
